Data from the supplement of paper PMC6411743.
± gives the standard deviation of the averaged measurements. Targets with the largest changes are over-represented here; the source holds about 6,200 in all.

What was measured:
Test in all cases: NP40-soluble protein abundance relative to vehicle (solubility fold change) (ratio); higher = more soluble protein in presence of AMP-PNP
[1] = target: T1, KIAA0319L (UniProt Q8IZA0)
T1 sequence (whole entry): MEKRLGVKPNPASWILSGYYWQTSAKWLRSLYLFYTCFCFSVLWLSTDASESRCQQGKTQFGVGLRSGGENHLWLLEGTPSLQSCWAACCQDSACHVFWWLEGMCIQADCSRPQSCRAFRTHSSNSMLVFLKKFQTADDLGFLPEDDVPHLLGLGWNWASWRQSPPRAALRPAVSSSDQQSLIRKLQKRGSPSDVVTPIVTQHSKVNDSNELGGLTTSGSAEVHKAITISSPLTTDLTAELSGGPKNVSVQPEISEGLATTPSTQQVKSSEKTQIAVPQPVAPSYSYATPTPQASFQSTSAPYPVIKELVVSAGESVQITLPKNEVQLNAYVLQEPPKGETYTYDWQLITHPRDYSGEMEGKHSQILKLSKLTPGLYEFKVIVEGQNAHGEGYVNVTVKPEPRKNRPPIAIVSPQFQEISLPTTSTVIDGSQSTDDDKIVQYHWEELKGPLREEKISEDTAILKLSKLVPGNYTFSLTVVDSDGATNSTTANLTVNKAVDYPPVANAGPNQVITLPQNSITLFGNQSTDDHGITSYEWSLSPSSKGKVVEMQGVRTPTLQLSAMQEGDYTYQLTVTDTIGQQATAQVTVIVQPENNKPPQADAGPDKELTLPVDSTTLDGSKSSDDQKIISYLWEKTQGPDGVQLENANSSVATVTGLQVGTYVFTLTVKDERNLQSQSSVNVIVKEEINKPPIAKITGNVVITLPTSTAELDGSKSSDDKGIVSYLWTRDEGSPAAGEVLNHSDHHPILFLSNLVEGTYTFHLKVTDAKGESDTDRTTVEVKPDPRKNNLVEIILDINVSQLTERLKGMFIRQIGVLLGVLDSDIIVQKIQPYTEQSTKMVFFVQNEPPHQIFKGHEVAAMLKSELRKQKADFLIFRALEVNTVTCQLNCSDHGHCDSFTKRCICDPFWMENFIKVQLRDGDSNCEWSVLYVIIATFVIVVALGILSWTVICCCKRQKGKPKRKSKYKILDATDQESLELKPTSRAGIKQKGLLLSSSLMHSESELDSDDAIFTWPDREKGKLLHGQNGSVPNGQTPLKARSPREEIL
Method in brief: (§1)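 Crude Jurkat lysate, prepared by Dounce homogenisation, was exposed to eight concentrations from 0.1 to 10 mM for 10 min at room temperature and then 3 min at 37 °C. Solubilisation used 0.8% NP40 with benzonase for 60 min at 4 °C, followed by ultracentrifugation and TMT labelling of the supernatant for LC-MS/MS. After vsn normalisation of intensities, each value is the fold change against the detergent-processed vehicle within each replicate, across three independent experiments.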

[2] = target: T2, NUFIP2 (UniProt Q7Z417)
T2 sequence (whole entry): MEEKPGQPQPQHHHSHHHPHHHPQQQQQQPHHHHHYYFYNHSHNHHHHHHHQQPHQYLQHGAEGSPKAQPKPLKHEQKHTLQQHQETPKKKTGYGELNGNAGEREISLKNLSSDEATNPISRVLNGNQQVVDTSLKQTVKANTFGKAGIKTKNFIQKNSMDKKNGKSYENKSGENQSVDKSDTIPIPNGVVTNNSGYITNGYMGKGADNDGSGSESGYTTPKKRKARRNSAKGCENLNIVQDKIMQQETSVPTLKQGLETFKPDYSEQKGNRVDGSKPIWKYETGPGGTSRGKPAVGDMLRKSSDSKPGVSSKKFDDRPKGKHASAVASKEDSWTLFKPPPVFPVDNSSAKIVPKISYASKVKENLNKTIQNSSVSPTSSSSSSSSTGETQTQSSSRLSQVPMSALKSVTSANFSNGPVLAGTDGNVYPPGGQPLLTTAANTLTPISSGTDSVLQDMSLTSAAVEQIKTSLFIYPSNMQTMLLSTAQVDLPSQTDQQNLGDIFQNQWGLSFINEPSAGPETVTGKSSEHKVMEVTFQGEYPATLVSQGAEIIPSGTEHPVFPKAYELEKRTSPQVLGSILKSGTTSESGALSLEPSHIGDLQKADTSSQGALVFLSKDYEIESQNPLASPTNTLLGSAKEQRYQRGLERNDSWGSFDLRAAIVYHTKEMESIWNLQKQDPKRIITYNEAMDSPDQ
Method in brief: as §1

[3] = target: T3, PINX1 (UniProt Q96BK5)
T3 sequence (whole entry): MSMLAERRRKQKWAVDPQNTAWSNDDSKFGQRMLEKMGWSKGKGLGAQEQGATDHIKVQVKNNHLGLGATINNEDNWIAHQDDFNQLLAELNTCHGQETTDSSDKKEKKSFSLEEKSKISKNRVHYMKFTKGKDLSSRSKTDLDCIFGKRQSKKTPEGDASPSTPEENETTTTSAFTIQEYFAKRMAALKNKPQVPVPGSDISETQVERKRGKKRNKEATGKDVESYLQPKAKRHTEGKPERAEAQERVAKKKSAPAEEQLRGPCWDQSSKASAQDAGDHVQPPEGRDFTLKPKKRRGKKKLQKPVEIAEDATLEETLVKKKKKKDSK
Method in brief: as §1

[4] = target: T4, TTF1 (UniProt Q15361)
T4 sequence (whole entry): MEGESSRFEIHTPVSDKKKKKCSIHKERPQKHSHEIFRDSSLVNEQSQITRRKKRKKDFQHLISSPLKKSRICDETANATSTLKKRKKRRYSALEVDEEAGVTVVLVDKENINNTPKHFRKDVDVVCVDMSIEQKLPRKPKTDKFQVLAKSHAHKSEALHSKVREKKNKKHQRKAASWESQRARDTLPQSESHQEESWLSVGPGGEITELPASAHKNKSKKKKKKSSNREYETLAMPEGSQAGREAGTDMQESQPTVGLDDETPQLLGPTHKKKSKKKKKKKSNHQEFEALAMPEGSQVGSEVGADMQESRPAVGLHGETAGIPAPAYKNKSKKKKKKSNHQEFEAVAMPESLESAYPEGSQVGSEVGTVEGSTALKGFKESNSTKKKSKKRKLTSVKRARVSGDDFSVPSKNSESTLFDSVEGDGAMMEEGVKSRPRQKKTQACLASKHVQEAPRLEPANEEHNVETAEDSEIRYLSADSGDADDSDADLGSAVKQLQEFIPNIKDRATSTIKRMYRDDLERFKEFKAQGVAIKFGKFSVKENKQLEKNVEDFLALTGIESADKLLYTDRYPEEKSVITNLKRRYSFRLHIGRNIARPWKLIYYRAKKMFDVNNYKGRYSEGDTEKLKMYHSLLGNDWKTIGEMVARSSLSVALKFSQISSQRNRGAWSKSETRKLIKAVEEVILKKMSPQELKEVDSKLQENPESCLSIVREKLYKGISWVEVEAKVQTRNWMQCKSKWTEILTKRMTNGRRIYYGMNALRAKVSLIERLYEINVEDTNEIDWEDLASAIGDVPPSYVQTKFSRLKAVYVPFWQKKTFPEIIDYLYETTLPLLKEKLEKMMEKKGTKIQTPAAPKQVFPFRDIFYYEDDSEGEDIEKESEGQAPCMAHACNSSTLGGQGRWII
Method in brief: as §1

[5] = target: T5, UniProt Q147X3|Q147X3-2
T5 sequence (whole entry): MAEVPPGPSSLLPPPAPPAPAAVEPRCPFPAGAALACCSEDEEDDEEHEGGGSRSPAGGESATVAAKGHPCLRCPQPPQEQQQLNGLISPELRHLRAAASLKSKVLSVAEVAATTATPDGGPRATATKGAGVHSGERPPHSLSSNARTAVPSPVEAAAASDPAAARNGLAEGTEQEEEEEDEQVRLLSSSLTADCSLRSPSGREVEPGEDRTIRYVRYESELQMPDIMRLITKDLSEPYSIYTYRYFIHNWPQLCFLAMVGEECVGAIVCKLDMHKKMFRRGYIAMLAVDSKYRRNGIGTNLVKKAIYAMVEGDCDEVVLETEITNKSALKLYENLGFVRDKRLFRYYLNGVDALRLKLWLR
Method in brief: as §1

Nc1ncnc2c1ncn2[C@@H]1O[C@H](COP(=O)(O)OP(=O)(O)NP(=O)(O)O)[C@@H](O)[C@H]1O [adenylyl imidodiphosphate]
NP40-soluble protein abundance ([1]; concentration: 1mM): 1.01 ± 0.014
NP40-soluble protein abundance ([1]; concentration: 2mM): 1.03 ± 0.033
NP40-soluble protein abundance ([1]; concentration: 4mM): 0.977 ± 0.025
NP40-soluble protein abundance ([1]; concentration: 6mM): 0.969 ± 0.034
NP40-soluble protein abundance ([1]; concentration: 8mM): 0.976 ± 0.017
NP40-soluble protein abundance ([1]; concentration: 10mM): 0.9945 ± 0.0054
NP40-soluble protein abundance ([2]; concentration: 1mM): 1.11 ± 0.029
NP40-soluble protein abundance ([2]; concentration: 2mM): 1.22 ± 0.066
NP40-soluble protein abundance ([2]; concentration: 4mM): 1.24 ± 0.023
NP40-soluble protein abundance ([2]; concentration: 6mM): 1.26 ± 0.14
NP40-soluble protein abundance ([2]; concentration: 8mM): 1.27 ± 0.14
NP40-soluble protein abundance ([2]; concentration: 10mM): 1.37 ± 0.12
NP40-soluble protein abundance ([3]; concentration: 1mM): 1.15 ± 0.053
NP40-soluble protein abundance ([3]; concentration: 2mM): 1.27 ± 0.034
NP40-soluble protein abundance ([3]; concentration: 4mM): 1.36 ± 0.09
NP40-soluble protein abundance ([3]; concentration: 6mM): 1.51 ± 0.057
NP40-soluble protein abundance ([3]; concentration: 8mM): 1.59 ± 0.083
NP40-soluble protein abundance ([3]; concentration: 10mM): 1.8 ± 0.079
NP40-soluble protein abundance ([4]; concentration: 1mM): 0.967 ± 0.024
NP40-soluble protein abundance ([4]; concentration: 2mM): 0.963 ± 0.024
NP40-soluble protein abundance ([4]; concentration: 4mM): 0.957 ± 0.025
NP40-soluble protein abundance ([4]; concentration: 6mM): 0.96 ± 0.046
NP40-soluble protein abundance ([4]; concentration: 8mM): 0.912 ± 0.02
NP40-soluble protein abundance ([4]; concentration: 10mM): 0.949 ± 0.045
NP40-soluble protein abundance ([5]; concentration: 1mM): 0.992 ± 0.016
NP40-soluble protein abundance ([5]; concentration: 2mM): 0.971 ± 0.025
NP40-soluble protein abundance ([5]; concentration: 4mM): 1.01 ± 0.059
NP40-soluble protein abundance ([5]; concentration: 6mM): 1.03 ± 0.046
NP40-soluble protein abundance ([5]; concentration: 8mM): 0.99 ± 0.023
NP40-soluble protein abundance ([5]; concentration: 10mM): 1 ± 0.025
